Bioassay records from PubChem BioAssay.
Compounds with a hit are over-represented: about 1.9% of the library has one in this group of screens.
Cardio protect – myocardial damage modulation in H9c2 cells | H9c2 cardiomyocytes, H2O2 injury protection, ATPLite, 2 h | protection from H2O2 cell death, % at 20 µM | 0.63% of 360,000 active | AID 588492;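 active means compounds giving at least 50% protection of heart cells from peroxide-induced death in the single-dose screen, raw or plate-pattern-corrected value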
ATG4B inhibitor – inhibitors of human ATG4B cysteine protease; ATG4B cleavage of LC3-PLA2, NBD-HPC fluorescence, 1 h; inhibition, % at 8.33 µM; 0.51% of 340,000 active; AID 504462; in the data active means inhibition above about 40%
PP1 counter – PP1-alpha (human) inhibition in PP5 counter-screen; P62136; purified PP1alpha, OMFP fluorescence; inhibition, % at 6.7 µM; 0.9% of 320,000 active;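 active means inhibition above the mean inhibition of all tested compounds plus 3 SD, computed separately for each screening campaign, cut at about 15% in these data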
PP5 inh – inhibitors of human protein phosphatase 5 (PP5) | purified PP5c, OMFP substrate fluorescence | 0.18% of 320,000 active | P53041 | inhibition, % at 6.7 µM;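 active means inhibition above the campaign's mean inhibition across all tested compounds plus 3 SD, cut at about 9.5% in these data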
Target sequence (P53041 whole entry, looked up): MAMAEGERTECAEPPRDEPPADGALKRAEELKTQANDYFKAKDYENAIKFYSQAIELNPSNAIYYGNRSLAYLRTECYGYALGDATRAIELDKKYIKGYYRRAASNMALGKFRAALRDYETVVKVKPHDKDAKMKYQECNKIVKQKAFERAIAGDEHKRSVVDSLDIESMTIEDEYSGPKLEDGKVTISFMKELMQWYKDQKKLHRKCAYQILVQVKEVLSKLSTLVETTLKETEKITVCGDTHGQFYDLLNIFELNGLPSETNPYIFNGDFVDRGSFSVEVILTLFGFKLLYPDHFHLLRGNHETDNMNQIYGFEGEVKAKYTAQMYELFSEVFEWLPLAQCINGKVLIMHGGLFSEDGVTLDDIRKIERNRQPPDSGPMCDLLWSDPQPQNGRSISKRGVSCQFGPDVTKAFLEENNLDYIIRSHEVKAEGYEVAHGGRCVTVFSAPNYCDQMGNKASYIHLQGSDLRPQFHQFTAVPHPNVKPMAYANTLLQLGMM
ATG4B confirm – confirmation of human ATG4B inhibitors. shares compounds with ATG4B inhibitor. ATG4B protease fluorescent substrate cleavage assay. inhibition, % at 8.33 µM. 92% of 320 active; in the data active means inhibition above about 39%
PLA2 counter – counter-screen for ATG4B inhibitors: human phospholipase A2. shares compounds with ATG4B inhibitor. purified PLA2, NBD-C6-HPC fluorescence, 45 min. inhibition, % at 8.33 µM. 66% of 1,600 active. AID 588402; in the data active means inhibition above about 50%
A number is an active result; - = inactive; . = no result shown.

SMILES	Cardio protect	ATG4B inhibitor	PP1 counter	PP5 inh	PLA2 counter	others
Cc1cc(=O)n2[nH]c(=O)c(N=Nc3ccccc3)c2[nH]1	-	-	-	-	.
O=C(Nc1ccc(S(=O)(=O)Nc2nccs2)cc1)c1ccc(S(=O)(=O)N2CCOCC2)cc1	-	-	-	-	.
CCOC(=O)C1=C(C)Nc2ccccc2N=C1N	-	-	-	-	.
O=C(CSc1nc2ccccc2c(=O)n1-c1ccc(Cl)cc1)N/N=C/C=C/c1ccccc1[N+](=O)[O-]	-	53.6	-	-	-	ATG4B confirm=72.0
COCCNc1nc(SCc2ccccc2)nc2sc3c(c12)CCC3	-	46	-	-	60
NC(=O)CC(NC(=O)Cc1ccc(Br)cc1)c1ccc(N2CCc3ccccc3C2)c([N+](=O)[O-])c1 (centres undefined)	-	-	-	-	.
CC(C)c1ccc(NC2CCCN(C(=O)c3ccc(N4CCOCC4)cc3)C2)cc1 (centres undefined)	-	77	-	-	82
CC1(C)CN(C(=S)Nc2ccc(F)cc2F)C1=O	-	-	-	-	.
CC(C)c1ccc(C2NC(=O)c3ccccc3O2)cc1 (centres undefined)	-	40.5	-	-	-
COc1ccc(C2OC(=O)c3ccccc3S2)cc1 (centres undefined)	-	54	-	-	54
CNC(=O)C1Cc2ccccc2CN1S(=O)(=O)c1ccc(OC)c(OC)c1 (centres undefined)	-	-	-	-	.
COc1cccc(/C=N/NC(=O)CNC(=O)COc2ccccc2)c1O	-	-	-	-	.
O=C(O)COc1ccccc1/C=N/NC(=O)CSc1nc2ccccc2c(=O)n1-c1ccc(Cl)cc1	-	-	-	-	.
Cc1ccccc1N=Nc1c(C)[nH]n(-c2ccccc2)c1=O	.	-	.	.	.
CC(C)(C)n1ncc2c(=O)n(Cc3ccccc3Br)cnc21	-	40.6	-	-	-	ATG4B confirm=68.6
CC1(C(=O)NCc2ccccc2)CCC(=O)N1CCOc1ccccc1 (centres undefined)	-	.	.	.	.
CC(C)c1ccc(NC2CCCN(C(=O)CC3CCCC3)C2)cc1 (centres undefined)	-	87	-	-	89
Cc1ccccc1CN(C)CC(=O)Nc1ccccc1-c1ccccc1	-	51	-	-	54
Cc1nn(-c2ccccc2)c(N)c1N=Nc1cccc(S(=O)(=O)N2CCOCC2)c1	-	44	-	-	-
Cc1nn(-c2ccccc2)c(N)c1N=Nc1ccc(Cl)cc1	-	81	-	-	89
COc1ccc(NS(=O)(=O)c2cccc(NC(=O)NC3CCCCC3)c2)cc1	-	54	-	-	65
CCN(CC)c1ccc(NC(=O)c2c(C)noc2C)cc1	-	-	-	-	.
Oc1cccc(Nc2nc(O)c(/C=C3\C=Nc4ccccc43)s2)c1	-	-	-	-	.
S=c1[nH]nc(CSCc2ccccc2Cl)n1C1CCCCC1	-	55	.	.	63
CC1CC(C)CN(C(=O)C2CCN(S(=O)(=O)c3ccc4c(c3)CC(C)N4C(=O)C3CC3)CC2)C1 (centres undefined)	-	43	-	-	-	ATG4B confirm=60
SMILES	Cardio protect	ATG4B inhibitor	PP1 counter	PP5 inh	PLA2 counter	others
CCOc1cc2c3c(c1)C1(Nc4ccccc4S1)C(=O)N3C(C)(C)CC2C (centres undefined)	-	43	-	-	-
CCOC(=O)c1sc(-c2ccccc2)cc1NC(=O)Nc1ccccc1	-	41	-	-	-	ATG4B confirm=83
CCCC(NS(=O)(=O)c1ccc(-c2ccc(=O)[nH]n2)s1)c1cccs1 (centres undefined)	-	-	-	-	.
CCC(NC(=S)NCc1ccc(F)cc1)c1ccc(C(C)C)cc1 (centres undefined)	-	54	-	-	77
COc1cc(C2C(C#N)=C(N)Oc3c2ccc2ccccc32)ccc1OCC(=O)Nc1ccccc1C (centres undefined)	-	-	-	-	.
COc1ccc(/C=C2\SC(=S)N(CCCC(=O)NNC(=O)c3ccccc3O)C2=O)cc1	-	49	-	-	-
Cc1cccc(C)c1OCc1cc(C(=O)N2CCCCCCC2)no1	-	40	-	-	50
COc1ccccc1S(=O)(=O)N(C)C[C@H]1OCc2cnnn2CCCC(=O)N([C@H](C)CO)C[C@@H]1C	-	.	.	.	.
C[C@@H](C(=O)N=c1sc2ccccc2n1C)N1C(=O)C2CC=CCC2C1=O (some centres undefined)	-	-	.	.	.
Cc1nc(NCCc2ccc(S(N)(=O)=O)cc2)c2c3c(sc2n1)CCC3	-	-	-	-	.
CC(C)c1ccc(NC2CCCN(C(=O)c3ccoc3)C2)cc1 (centres undefined)	-	56	-	-	60
COCCCNC(=S)N1CCN(c2nc(C)nc3sc4c(c23)CCCC4)CC1	-	47	-	-	63
CC1Cc2ccccc2N1S(=O)(=O)c1cccc(C(=O)N2Cc3ccccc3CC2C(N)=O)c1 (centres undefined)	-	68	-	-	68
Cc1oncc1C(=O)Nc1cccc(C#N)c1	-	-	-	-	.
COc1ccc(NC(=O)CN(C)C(=O)CCNS(=O)(=O)c2ccc(Br)cc2)cc1	-	-	-	-	.
O=C(CNC1CCCCCC1)Nc1ccccc1N1CCCCC1	-	46	-	-	53
Cc1sc2nc(CSCC(=O)Nc3c(F)cccc3F)[nH]c(=O)c2c1C	-	-	-	-	.
COc1ccc(N2CCN(C(=O)c3ccc(Cn4c(=S)[nH]c5ccc(N6CCOCC6)cc5c4=O)cc3)CC2)cc1	-	-	-	-	.
CC1(C)Cc2ccccc2-c2nnc(SCC(=O)Nc3nc4ccccc4s3)n21	-	42	-	-	51
CN1/C(=C\C(=S)NC(=O)c2ccccc2Cl)C(C)(C)c2ccccc21	-	49	-	-	-
COC(=O)c1cc(-c2cccs2)nn1-c1ccccc1	-	-	-	-	.
Cc1ccc(C2=Nc3ccc(Br)cc3C(c3ccncc3)=NN2)cc1	-	43.9	-	-	-
COc1ccc(-c2ccc3c(c2)S(=O)(=O)c2cccc(C(=O)NCc4cccc(OC(F)(F)F)c4)c2C3=O)cc1OC	-	70	.	.	70
COc1ccc(NS(=O)(=O)c2ccc(C)c(NC(=O)NC3CCCCC3)c2)cc1	-	-	-	-	.
CC1(C)SC(=S)N(NC(=O)Nc2cccc3ccccc23)C1N(O)C(=O)Nc1ccccc1 (centres undefined)	-	45.7	-	-	58.3
Cc1ccccc1CSc1nnc(-c2ccco2)n1Cc1ccco1	-	52.6	-	-	52.4
C(=C\c1ccccc1)/CSc1nnc(-c2ccccc2)n1Cc1ccco1	-	67	-	-	66
O=Cc1ccc(OCc2cccc(C(F)(F)F)c2)cc1O	68	57	-	-	77
Brc1ccccc1-c1nnc(CSc2nncn2-c2ccccc2)o1	-	-	-	-	.
O=C(NCC1CCCO1)c1cc(S(=O)(=O)N2CCCC2)c(Cl)cc1Cl (centres undefined)	-	-	-	-	.
